For experiment [1], the system named is Staphylococcus aureus Sa2 (MRSA, cystic fibrosis isolate). The experiment is described as follows: growth reduction vs untreated control (OD550); higher = stronger antibacterial activity. Conditions: 0.1 mM; 24 h. The method, then: (§1)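 Single-dose screen of the MedChem Express Drug Repurposing Library (0.1 mM, 1% DMSO) against planktonic MRSA S. aureus Sa2 (CF isolate) in TSB in 96-well plates, 37 °C aerobic, 24 h. Assays were run in triplicate and repeated twice.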

Experiment [2] shares this test system. The experiment is described as follows: growth reduction vs untreated control (viable cell count); higher = stronger antibacterial activity; extreme values may be limits of the assay. Conditions: 0.1 mM; 24 h. The method, then: as §1

Where a name gives a salt, the structure may show the parent alone.

Growth reduction data for 28 molecules are collected here from the supplement of paper PMC12024424.

With `C#C[C@]1(O)CC[C@H]2[C@@H]3CCc4cc(OC)ccc4[C@H]3CC[C@@]21C` [Mestranol], the values for the growth reduction in experiment [1] and in experiment [2] were 92.6% and 93%, respectively.

Turning to `CCCCCCCCc1ccc(CCC(N)(CO)CO)cc1` [Fingolimod], the growth reduction in experiment [1] and in experiment [2] was 100% in each case.

Take `O=C(O)c1ccc2c(c1)CCCC(c1ccc(Cl)cc1Cl)=C2c1ccc(O[C@H]2CCN(CCCF)C2)cc1`: the growth reduction in experiment [1] and in experiment [2] was 100% in each case.

Take `CN[C@H]1CC[C@@H](c2ccc(Cl)c(Cl)c2)c2ccccc21` [Sertraline (hydrochloride)]: the growth reduction in experiment [1] and in experiment [2] was 100% each time.

For `COCCNCCc1cccc(Nc2ncc3c(n2)-c2ccccc2[C@H](c2ccccc2F)C3)c1` [Derazantinib], the growth reduction in experiment [1] and in experiment [2] was 100% in each case.

As for `COc1cc(C(=O)NS(=O)(=O)c2ccccc2C)ccc1Cc1cn(C)c2ccc(NC(=O)OC3CCCC3)cc12` [Zafirlukast], the growth reduction in experiment [1] and in experiment [2] was 100% in each case.

`CS(=O)(=O)c1cc(F)cc2c3c(n(Cc4ccc(Cl)cc4)c12)[C@@H](CC(=O)O)CC3` [Laropiprant]: the growth reduction was determined as 96.1% in experiment [1] and 99% in experiment [2].

Consider `C#C[C@]1(OC(C)=O)CC[C@H]2[C@@H]3CCC4=C[C@@H](OC(C)=O)CC[C@@H]4[C@H]3CC[C@@]21C` [Ethynodiol diacetate], for which the growth reduction amounted to 92.7% in experiment [1] and 94% in experiment [2].

For `CCOC(=O)[C@H](CCc1ccccc1)N[C@@H](C)C(=O)N1[C@H](C(=O)O)C[C@@H]2CCC[C@@H]21` [Ramipril], the results for the growth reduction in experiment [1] and in experiment [2] were 92.1% and 92%, respectively.

As to `C[C@H](Nc1cc(-c2cnn(C)c2)cc(Nc2cnccn2)n1)c1ccc(F)cc1` [Ilginatinib], the figures for the growth reduction in experiment [1] and in experiment [2] were 100% and 94%, respectively.

In the case of `COc1cc2/c(=N/c3ccc(Br)cc3F)nc[nH]c2cc1OCC1CCN(C)CC1` [Vandetanib], the growth reduction in experiment [1] and in experiment [2] was 100% in each case.

Take `O=C(Nc1ccc(F)cc1)c1cnc(SCc2cc(OC(F)(F)F)ccc2B(O)O)nc1`: the growth reduction in experiment [1] and in experiment [2] was 100% each time.

As to `CCCCCCCCCCCCCCCC[N+](C)(C)CCN(Cc1ccc(OC)cc1)c1ncccn1` [Thonzonium (bromide)], the growth reduction in experiment [1] and in experiment [2] was 100% throughout.

As for `COCCNCc1ccc(-c2cc3nccc(Oc4ccc(NC(=O)C5(C(=O)Nc6ccc(F)cc6)CC5)cc4F)c3s2)nc1` [Sitravatinib], the growth reduction in experiment [1] and in experiment [2] was 100% throughout.

In the case of `CC(=O)OC[C@H]1O[C@@H]([S-])[C@H](OC(C)=O)[C@@H](OC(C)=O)[C@@H]1OC(C)=O.CCP(CC)CC.[Au+]` [Auranofin], the growth reduction was 99.9% in experiment [1] and 100% in experiment [2].

Take `Cc1cc(C2CCCCC2)n(O)c(=O)c1` [Ciclopirox (olamine)]: the growth reduction came out at 99.3% in experiment [1] and 100% in experiment [2].

Consider `CCOC(=O)C1=C(C)NC(C)=C(C(=O)OC)C1c1cccc(Cl)c1Cl` (stereo not given) [Felodipine], for which the growth reduction in experiment [1] and in experiment [2] was 100% in each case.

The molecule `CC(OC(=O)NCC1(CC(=O)O)CCCCC1)OC(=O)C(C)C` (stereo not given) [Gabapentin enacarbil] yielded a growth reduction in experiment [1] of 90.4%.

On to `Cc1cnc(NC(=O)Nc2cc(Br)c(C)cc2OC[C@@H]2CNCCO2)cn1` [Rabusertib], for which the growth reduction in experiment [1] and in experiment [2] was 100% each time.

For the molecule `NCCCC[C@H](NC(=O)[C@@H](NC(=O)[C@H](Cc1c[nH]c2ccccc12)NC(=O)[C@H](CCCCN)NC(=O)[C@H](CCCCN)NC(=O)[C@H](Cc1c[nH]c2ccccc12)NC(=O)[C@H](Cc1c[nH]c2ccccc12)NC(=O)[C@H](CCCCN)NC(=O)[C@@H](N)CCCCN)C(c1ccccc1)c1ccccc1)C(N)=O`, the growth reduction in experiment [1] and in experiment [2] was 100% each time.

Turning to `Cc1cc(Nc2ncnc3ccc(NC4=NC(C)(C)CO4)cc23)ccc1Oc1ccn2ncnc2c1` [Tucatinib], the growth reduction in experiment [1] came to 91.9%; in experiment [2] it was 92%.

`CCc1cc(-c2noc(-c3cc(OC)nc(C4CCCC4)c3)n2)cc(C)c1OC[C@@H](O)CO` [Cenerimod]: the growth reduction in experiment [1] and in experiment [2] was 100% in each case.

On to `O=[N+]([O-])c1ccc(O)c2ncccc12` [Nitroxoline], for which the results for the growth reduction in experiment [1] and in experiment [2] were 98.4% and 100%, respectively.

On to `COc1cc(F)c(F)c(Nc2ccc(I)cc2F)c1NS(=O)(=O)C1(C[C@H](O)CO)CC1` [Refametinib], for which the growth reduction in experiment [1] and in experiment [2] was 100% in each case.

As to `COc1ccc(CN2CCN(C(c3ccc(F)cc3)c3ccc(F)cc3)CC2)c(OC)c1OC` [Lomerizine dihydrochloride], the growth reduction in experiment [1] amounted to 100%; in experiment [2] it was 98%.

Regarding `O=c1[nH]c(=O)n([C@H]2C[C@H](O)[C@@H](CO)O2)cc1F` [Floxuridine], the growth reduction in experiment [1] and in experiment [2] was 100% each time.

As to `CCCCCCCCCCCC1=C(O)C(=O)C=C(O)C1=O` [Embelin], the growth reduction in experiment [1] and in experiment [2] was 100% each time.

With `O/N=c1\cc(-c2cc3sccc3cn2)oc2ccc(CCCN3CCOCC3)cc12` [Foliglurax (monohydrochloride)], the growth reduction in experiment [1] and in experiment [2] was 100% each time.
